A selection: hits, their analogues and other compounds. The true share with any hit is near 2.1%.
EP2 mod – EP2 receptor modulators, cAMP readout, primary screen, cell-based, HTRF cAMP, PGE2 stimulation | 260,000 tested, 0.83% active | EP2-expressing cells, cAMP HTRF FRET, PGE2 co-stimulation | induction, % at 25 µM | AID 940, 2007 | Prostaglandin E2 receptor EP2 subtype (Homo sapiens), P43116;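 active means compounds whose cAMP rise, as percent of the full-agonist control response, exceeds 60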;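 further: rat C6 glioma line stably carrying human EP2 under a CMV promoter; the protocol text gives 20 µM as final concentration; 100% = response of wells given 1 µM PGE2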
Target sequence (P43116 whole entry, looked up): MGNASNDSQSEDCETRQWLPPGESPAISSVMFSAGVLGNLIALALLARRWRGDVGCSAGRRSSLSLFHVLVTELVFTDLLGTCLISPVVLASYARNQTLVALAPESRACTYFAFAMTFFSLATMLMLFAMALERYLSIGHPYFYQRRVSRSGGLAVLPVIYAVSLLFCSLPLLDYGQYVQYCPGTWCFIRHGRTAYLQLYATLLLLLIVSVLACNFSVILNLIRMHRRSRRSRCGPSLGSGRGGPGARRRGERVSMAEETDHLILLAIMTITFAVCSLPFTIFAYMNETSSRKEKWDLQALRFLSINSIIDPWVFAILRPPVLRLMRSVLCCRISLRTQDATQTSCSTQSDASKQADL
Avidin bead fluor – green autofluorescence of compounds with avidin beads – biophysical, 488/530 nm, flow cytometry, artefact control, profiling panel; compound fluorescence 488/530 nm; active compounds read high; fluorescence (KMESF) at 10 µM; 220,000 tested, 0.38% active; AID 1775, 2009; in the data active means fluorescence above about 47
GSH fluor – compound fluorescence on glutathione beads, profiling panel, artefact control, biophysical, 488/530 nm, flow cytometry. fluorescence (KMESF) at 10 µM. 190,000 tested, 0.25% active. AID 1776, 2009. GSH beads flow cytometry, compound fluorescence 488/530 nm; active compounds read high; in the data active means fluorescence above about 89;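 further: glutathione beads carrying GST-tagged Bcl family fusion proteins plus one bare bead set; values are compound well signal with DMSO vehicle wells as background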
EP2 antag – human EP2 receptor antagonists, primary screen, TR-FRET cAMP, C6 glioma cells; Prostaglandin E2 receptor EP2 subtype (Homo sapiens), P43116; AID 1422, 2008; inhibition, % at 25 µM; 260,000 tested, 0.52% active; C6 glioma cells expressing human EP2; cells stimulated with saturating PGE2;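 active means percent inhibition above 40 after rounding to a whole number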;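 further: rat C6 glioma host cells with rolipram phosphodiesterase inhibitor present; the protocol text gives 20 µM as final concentration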
HMGR II inh – inhibitors of E. faecalis class II HMGR, primary screen, biochemical, Enterococcus faecalis; 190,000 tested, 0.41% active; HMG-CoA reductase (Enterococcus faecalis, mvaE); inhibition, % at 10 µM; AID 1066, 2008; purified E. faecalis HMGR, NADPH absorbance 340 nm kinetic;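 active means inhibition above a set limit, the median over all tested compounds plus 3 SD, cut at about 9.5% in these data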;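 further: enzyme runs in reverse so mevalonate oxidation gives rising NADPH absorbance; 0% = complete reaction with DMSO and 100% = background rate lacking mevalonate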
Numbers without * were called inactive; ! = not active in a repeat.

What do the screens show for `Cc1cc(C(F)(F)F)nn1CC(=O)NNC(=S)Nc1ccc(Cl)cc1`?
EP2 mod: 1.5; Avidin bead fluor: 11; GSH fluor: 18; EP2 antag: 196.1*; HMGR II inh: -2.9

How did Cc1cc(NC(=O)C(=O)c2cn(C)c3ccccc23)no1 do in these assays?
EP2 mod: -45.9; Avidin bead fluor: 62*; GSH fluor: 14; EP2 antag: 1.9; HMGR II inh: -1.0

Results for CCOC(=O)N=Nc1c(O)n(C)c2ccccc12 ?
EP2 mod: 2.2; Avidin bead fluor: 121*; GSH fluor: 17; EP2 antag: 7.1; HMGR II inh: 1.8

What do the screens show for `COc1cccc2cc(C(=O)N3CCC(C(N)=O)CC3)c(=O)oc12`?
EP2 mod: -14.8; EP2 antag: 8.9

Results for Oc1c(Cl)cc(C(c2cc(Cl)c(O)c(Cl)c2)C(c2cc(Cl)c(O)c(Cl)c2)c2cc(Cl)c(O)c(Cl)c2)cc1Cl ?
EP2 mod: 28.3; EP2 antag: 49.3*

Results for CN1C=CC=C/C1=C1/SC(=S)N(Cc2ccccc2)C1=O ?
EP2 mod: -27.0; Avidin bead fluor: 2; GSH fluor: 8; EP2 antag: 7.4; HMGR II inh: 0.3

How did Cc1cccc2cc(CN(CC3CCCO3)C(=S)NCCc3ccccc3)c(=O)[nH]c12 (stereo unspecified) do in these assays?
EP2 mod: -18.3; EP2 antag: 8.0

Results for COc1ccc(N=N/C(=C\O)C(=O)c2ccco2)cc1 ?
EP2 mod: 8.1; Avidin bead fluor: 9; GSH fluor: 19; EP2 antag: 4.8; HMGR II inh: -0.6

How did COc1ccc(C2(O)C3CCCC2CN(Cc2cccc4ncccc24)C3)cc1 (stereo unspecified) do in these assays?
EP2 mod: -91.4; EP2 antag: 10.1

How did CCOC(=O)c1[nH]c2ccc(OC)cc2c1NC(C)=O do in these assays?
EP2 mod: 20.2; Avidin bead fluor: 62*; GSH fluor: 15; EP2 antag: 18.2; HMGR II inh: 2.8

How did COc1ccc2[nH]c(=O)c(CN(CC3CCCO3)C(=O)Nc3ccc(F)cc3)cc2c1 (stereo unspecified) do in these assays?
EP2 mod: -45.0; Avidin bead fluor: 9; GSH fluor: 28; EP2 antag: 41.0*; HMGR II inh: -0.1

What do the screens show for `COc1cccc(Cn2c(-c3nonc3N)nc3ccccc32)c1`?
EP2 mod: 64.5*; Avidin bead fluor: 9; GSH fluor: 56; EP2 antag: 3.4; HMGR II inh: -1.0

How did O=C(Cc1n[nH]c(=O)c2ccccc12)N1CCCC(c2[nH]ncc2-c2ccncc2)C1 (stereo unspecified) do in these assays?
EP2 mod: 5.3

How did COc1ccccc1N(Cc1cc(=O)[nH]c2ccccc12)C(=O)c1ccccc1 do in these assays?
EP2 mod: 30.8; Avidin bead fluor: 9; EP2 antag: 8.6

What do the screens show for `COc1ccc(C2CC(c3ccccc3)Nc3nc(N)nn32)cc1` (stereo unspecified)?
EP2 mod: 29.2; Avidin bead fluor: 50*; GSH fluor: 17; EP2 antag: 4.8; HMGR II inh: -7.0

How did Cc1cc2nc(CCN3CCOCC3)n(S(=O)(=O)c3ccc(C(C)(C)C)cc3)c2cc1C do in these assays?
EP2 mod: 61.4*; Avidin bead fluor: 7; GSH fluor: 19; EP2 antag: 1.9; HMGR II inh: 3.5

How did CC1=NN(c2ccc([N+](=O)[O-])cc2)C(c2ccccc2)C1 (stereo unspecified) do in these assays?
EP2 mod: 62.5*; Avidin bead fluor: 10; GSH fluor: 12; EP2 antag: 7.9; HMGR II inh: 1.8

What do the screens show for `Cc1nnc2n(Cc3ccccc3)c(=O)c3c4c(sc3n12)COC(C(C)C)C4` (stereo unspecified)?
EP2 mod: 64.4*; Avidin bead fluor: 16; GSH fluor: 4; EP2 antag: 13.2; HMGR II inh: 1.1

Results for O=C1NC(=O)C(=Cc2cn(CCOc3ccc(F)cc3)c3ccccc23)C(=O)N1 ?
EP2 mod: -128.4; EP2 antag: 11.4

Results for Nc1nc(SCC(=O)C2CCC(Br)CC2)c2[nH]cnc2n1 (stereo unspecified) ?
EP2 mod: -32.7; EP2 antag: 48.9*

How did CC(=O)N(CC(=O)Nc1nn(-c2ccccc2)nc1C(N)=O)Cc1ccccc1 do in these assays?
EP2 mod: -13.9; Avidin bead fluor: 37; GSH fluor: 10; EP2 antag: 0.6; HMGR II inh: -4.5

How did CCc1ccc2nc(SCC(=O)Nc3nc(C)c(C)s3)c(C#N)cc2c1 do in these assays?
EP2 mod: -8.8; EP2 antag: 5.4

How did O=C1c2ccccc2-c2c(NCCc3ccccc3)c(=O)[nH]c3cccc1c23 do in these assays?
EP2 mod: 65.8*; EP2 antag: 10.3

What do the screens show for `COc1ccc(OCCSc2nnc(-c3ccccc3)n2N)cc1`?
EP2 mod: 8.9; Avidin bead fluor: 63*; GSH fluor: 28; EP2 antag: 16.6; HMGR II inh: 0.7

How did O=C(c1ccc(Cn2cc(Br)cn2)o1)N1N=C(C(F)F)CC1(O)C(F)F (stereo unspecified) do in these assays?
EP2 mod: -21.4; Avidin bead fluor: 66*; GSH fluor: 39; EP2 antag: 5.6; HMGR II inh: 2.4

What do the screens show for `COc1cc(S(=O)(=O)N(Cc2cccs2)CC2CCCO2)ccc1-n1cnnn1` (stereo unspecified)?
EP2 mod: -17.1; Avidin bead fluor: 50*; GSH fluor: 17; EP2 antag: 11.6; HMGR II inh: -0.4

What do the screens show for `COc1ccc2c(c1)N(CC[C@H]1CCCCN1C)c1ccccc1S2`?
EP2 mod: -55.2; EP2 antag: 41.3*

What do the screens show for `CC(=O)NCCOc1cccc(OCCNC(C)=O)c1`?
EP2 mod: 17.5; Avidin bead fluor: 39; GSH fluor: 27; EP2 antag: 8.1; HMGR II inh: -1.8

What do the screens show for `N#Cc1ccc(OC(=O)c2ccc(N=C(N)N)cc2)cc1`?
EP2 mod: -36.0; EP2 antag: 75.2*

What do the screens show for `CCc1nc(NCCNC(=O)c2ccco2)c2c3c(sc2n1)CCCC3`?
EP2 mod: -27.6; EP2 antag: 11.2

How did Cc1cc(O)c(C(C)C)cc1C1(c2cc(C(C)C)c(O)cc2C)OC(=O)c2ccccc21 do in these assays?
EP2 mod: 3.6; Avidin bead fluor: 8; EP2 antag: 76.4*!

What do the screens show for `CCN1CCN(C(=O)c2c(NC(=O)c3cccs3)sc3c2CCC(C)C3)CC1` (stereo unspecified)?
EP2 mod: 7.1; EP2 antag: 4.1

How did Cc1ccc(C2=NN(CC(N)=O)C(=O)c3cc4ccccc4n3C2)cc1 do in these assays?
EP2 mod: -70.9

Results for Cc1ccc(Cl)c(OCC(=O)OCC(=O)NC2CCCc3ccccc32)c1 (stereo unspecified) ?
EP2 mod: 8.3; Avidin bead fluor: 7; GSH fluor: 15; EP2 antag: 19.3; HMGR II inh: 12.6*

Screens: PubChem BioAssay, several laboratories
